Test results reported in PubChem BioAssay (NCI).
About 83,000 compounds went through this panel and 20% of them were active in at least one assay; those are over-represented in the sample as a whole.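 The test compound was applied at a single concentration to cells in 96-well plates for 48 hours, and percent growth was recorded.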 A number with no mark means an inactive call. Calls of active or inactive are those of the source. Rule for the calls: active = growth percent below 10; inactive = the rest.

How the values were obtained:
Assay in all cases: NCI-60 one-dose screen, 48 h (100 = growth as untreated, 0 = no growth, -100 = all killed)
Conditions in all cases: 10 µM unless noted
[1] = tested on: NCI-H23 lung
[2] = tested on: NCI-H226 lung
[3] = tested on: NCI-H322M lung
[4] = tested on: HOP-62 NSCLC
[5] = tested on: NCI-H460 lung
[6] = tested on: HOP-92 NSCLC
[7] = tested on: NCI-H522 lung
[8] = tested on: A549/ATCC NSCLC
[9] = tested on: 786-0 renal
[10] = tested on: COLO 205 colon

SMILES | growth [1] | growth [2] | growth [3] | growth [4] | growth [5] | growth [6] | growth [7] | growth [8] | growth [9] | growth [10]
c1ccc(C(Nc2ccccn2)(c2ccccc2)c2ccccc2)cc1 | 74.6% | 72.6% | 64.8% | 99% | 79.9% | 4.44% (active) | 70.7% | 65.9% | 81.4% | 90%
C=CCn1c(C)nc2cc(Nc3nc(Nc4ccc5nc(C)n(CC=C)c5c4)nc4ccccc34)ccc21 | 94.2% | 99.8% | 109% | 101% | 117% | 79.8% | 99.1% | 96.3% | 113% | 108%
COc1cc(C2CC(c3ccc(Nc4ccnc5cc(Cl)ccc45)cc3)=NN2c2ccccc2)cc(OC)c1OC (stereo not given) | 84.4% | 83.6% | 91.2% | 72.8% | 68.9% | 52.5% | 53% | 64.6% | 76.1% | 74.1%
Cc1cc(NC(=O)C2c3ccccc3C(=O)N(CC(C)C)C2c2cccs2)no1 (stereo not given) | 47.6% | 103% | 107% | 43.8% | 69.1% | -0.868% (active) | -66.5% (active) | 35.3% | -32.6% (active) | -83.9% (active)
Oc1[nH]c2ccc(Cl)cc2c1/C=c1/ccc2c(c1)N=C(c1ccc(F)cc1)N=2 | 74.5% | 89.9% | 84.1% | 74.5% | 74.2% | 34.2% | 80.7% | 71.4% | 76% | 97.6%
COc1cccc(OCC(O)CN2CCN(c3ccccc3)CC2)c1 (stereo not given) | 106% | 106% | 129% | 103% | 114% | 129% | 80.3% | 114% | 104% | 138%
Cc1cc(C)c2c(n1)sc1c(Nc3ccc(Cl)cc3Cl)ncnc12 | 19% | 36.2% | 43.9% | 2.53% (active) | 9.44% (active) | 36.2% | 30.5% | 26.2% | 10.9% | 23.3%
CC[C@H](Nc1nc(N)nc(C2CC2)c1C#N)c1nc2cccc(NCc3ccc(C(=O)NO)cc3)c2c(=O)n1-c1ccccc1 | -14.8% (active) | -21.9% (active) | 21.3% | 5.11% (active) | -15.1% (active) | -14% (active) | -29.6% (active) | -30.6% (active) | -9.68% (active) | -17.8% (active)
COc1ccc(-c2nnc(SCC(=O)Nc3ccc(C(=O)/C=C/c4ccc(Cl)cc4)cc3)n2-c2ccccc2)cc1 | 91.1% | 103% | 118% | 100% | 106% | 105% | 84% | 88.5% | 97.4% | 107%
C[C@]12CCc3nc(Nc4ccc(O)cc4)sc3C1=CC[C@@H]1[C@@H]2CC[C@]2(C)/C(=N/NC(N)=S)CC[C@@H]12 | 1.05% (active) | 55.4% | 4.16% (active) | -24.5% (active) | -72% (active) | -19.3% (active) | -55.2% (active) | -26.7% (active) | -73.6% (active) | -40.5% (active)
COc1cc(C2CC(c3cccc(Nc4ccnc5cc(Cl)ccc45)c3)=NN2c2ccccc2)cc(OC)c1OC (stereo not given) | 79.5% | 82.1% | 87% | 82.3% | 71.1% | 33.3% | 53.8% | 76.2% | 88% | 92.2%
CC(C)COC(=O)NC(C)(C)C | 101% | 104% | 100% | 107% | 107% | 98.9% | 71.5% | 101% | 98.1% | 106%
CN(C)c1ccc(C(c2ccccc2)c2ccc(N(C)C)cc2)cc1 | 79.1% | 95.2% | 128% | 104% | 99% | 63.4% | 88.3% | 91.8% | 97.5% | 111%
O=c1cc(N2CCOCC2)oc2c(-c3ccc4c(c3)OCCO4)csc12 | 31.9% | 11.6% | 19.8% | 15.5% | 22% | 11.9% | 28.8% | 12.9% | 9.88% (active) | 5.88% (active)
N#Cc1ccc(NC(=O)Nc2nc3ccc(OC(F)(F)F)cc3s2)cc1 | -22.1% (active) | 12.7% | 4% (active) | 3.68% (active) | -3.29% (active) | -13.1% (active) | -33.5% (active) | 3.01% (active) | -12.6% (active) | -90.1% (active)
Cc1nc2n[nH]c(N)c2nc1C | 102% | 99.9% | 93.1% | 104% | 111% | 100% | 93.9% | 99.2% | 105% | 109%
C=CCn1c(SCC(=O)Nc2ccc(C(=O)/C=C/c3ccccc3)cc2)nnc1-c1ccc(OC)c(OC)c1 | 80.7% | 85.9% | 85.9% | 99.1% | 88.2% | 82.7% | 68.3% | 61% | 75.6% | 91.2%
Cc1cc(C)cc(CCCCCCCCCCCCCCCCCC(=O)O)c1 | 104% | 111% | 110% | 107% | 113% | 116% | 92% | 96.6% | 99.5% | 113%
CC[C@H](Nc1nc(N)nc(N)c1Cl)c1nc2cccc(NCc3ccc(C(=O)NO)cc3)c2c(=O)n1-c1ccccc1 | -71.6% (active) | 4.53% (active) | 35.8% | 11.6% | 1.8% (active) | -15.7% (active) | -13.5% (active) | -4.67% (active) | 3.36% (active) | -20.1% (active)
c1ccc(-c2[nH]c3ccccc3c2-c2ccccc2)cc1 | 82% | 91.4% | 82.2% | 90% | 82.5% | 8.71% (active) | 91.8% | 84.5% | 83.9% | 107%
CN(C)c1ccc(Nc2c3ccccc3nc3ccccc23)cc1 | 16% | -38.3% (active) | 15.5% | 32.6% | -26.6% (active) | -7.43% (active) | 20.4% | 14.2% | 9.08% (active) | -51.7% (active)
CC(COC(=O)c1ccccc1)N1CC2CCC(C1)O2 (stereo not given) | 107% | 98.2% | 97.8% | 95.1% | 104% | 91.1% | 104% | 100% | 99.8% | 104%
C1=C\CCCCN2CC[C@H]3[C@H](CCCC/C=C\CCCN4C[C@@H](CCCCC/1)C[C@@H]3C4)C2 | 79.5% | 110% | 108% | 76.3% | 51.8% | 17.6% | 47.8% | 48.9% | 73.2% | -64.3% (active)
CCN(CC)c1ccc2nc3c4ccccc4c(=O)cc-3n(-c3ccccc3)c2c1 | -3.45% (active) | 5.4% (active) | -23.5% (active) | 9.84% (active) | -41.5% (active) | -7.83% (active) | -8.95% (active) | 11.6% | 4.36% (active) | -55.1% (active)
CCCCC(CCc1ccccn1)C(=O)c1ccccc1 (stereo not given) | 98.8% | 118% | 103% | 106% | 112% | 94.9% | 131% | 111% | 110% | 112%
COC(=O)C(C)NC1=C(Cl)C(=O)C(NC(C)C(=O)OC)=C(Cl)C1=O (stereo not given) | 101% | 100% | 101% | 98.7% | 95.9% | 101% | 78.2% | 98.9% | 105% | 99.5%
C=CCOc1c(Br)cc(Br)cc1Br | 53.1% | 81.5% | 45% | 58.6% | 38.5% | 90.6% | 27.6% | 59.7% | 102% | 103%
